In ChEMBL document CHEMBL3988442, “University of Dundee, Small-Polar-MMV Screening Library” (2021):
Hit rate of the full screen: of about 48,000 compounds, about 13,000 (27%) showed an effect of 50% or more. The list shows a part of the results.

What follows are molecules tested on Wolbachia pipientis (assay: Anti-Wolbachia Cell-Based Screen). Conditions: 5 µM.
Format: functional
Parameters: scale not given: in the data most compounds retested in dose-response had high values

Compound | Percent Effect
CCn1c(Cn2cncn2)nnc1C1CCN(Cc2ccc(C)o2)CC1 | -1.569%
CN1CC[C@@H]2[C@@H](CO[C@H]2CNC(=O)c2nccn2C)C1.O=C(O)C(F)(F)F | -30.91%
CC(C1CC1)n1nccc1NC(=O)CN(C)C(=O)OC(C)(C)C (centres undefined) | 1.565%
CCC1=NN2C(=N)/C(=C\c3cccn3-c3ccc(Cl)cc3)C(=O)N=C2S1 | 96.44%
CN(CC1CCOC1)c1ncc(Br)cn1 (centres undefined) | 108.2%
O=C(NCc1nncn1C1CC1)c1ccc(F)c(COCC2CC2)c1 | -29.13%
CCOCC1CN(C(=O)Cc2ccccn2)Cc2c1cnn2C.O=C(O)C(F)(F)F.O=C(O)C(F)(F)F (centres undefined) | -14.09%
O=C(NCc1nnc2n1CCCCC2)N(Cc1ccccn1)C1CC1 | -22.11%
CC(O)(CCc1ccccc1)CNC(=O)c1ccsc1 (centres undefined) | 16.96%
Cc1cn(Cc2ccccc2)nc1N | 112.8%
Cc1noc2nc(C3CC3)c(Cl)c(C(=O)O)c12 | 111.5%
COc1ccccc1C(=O)N1CC(=O)N(Cc2ccco2)CC(O)C1 (centres undefined) | 85.9%
CC(C)(C)CN[C@@H]1CO[C@H](CNC(=O)C2CCCC2)[C@H]1O | -14.33%
Fc1cnc(N2CCC3(CC2)CN(Cc2ccccn2)CCO3)nc1.O=C(O)C(F)(F)F.O=C(O)C(F)(F)F | 3.828%
Cc1ccccc1C(CNC(=O)CSc1nnc(N)s1)N(C)C (centres undefined) | -0.498%
CCc1ocnc1C(=O)N1CCC(n2cc(-c3ccsc3)nn2)CC1 | -3.384%
CCc1ccc(C(=O)N2CCC(N(C)C(=O)OC(C)(C)C)C2)o1 (centres undefined) | 8.552%
CN1CCN2C[C@@H](NC(=O)c3nc4ccccc4[nH]3)C[C@H]2C1 | 10.91%
Cn1cc(CN2C[C@@H]3COC[C@]3(CNC(=O)c3ccco3)C2)cn1.O=C(O)C(F)(F)F | -7.864%
Cc1cnc(NC(=O)N2CCCCCC2)s1 | -6.378%
COc1ncccc1CNCc1c(C)nn(C)c1N1CCOCC1 | 134%
NC(=O)C(NC(=O)Cc1cnn(-c2ccccc2)n1)c1ccccc1 (centres undefined) | -10.55%
Cc1nc(CN2C(=O)CCC23CCN(Cc2cccn2C)CC3)cs1.O=C(O)C(F)(F)F.O=C(O)C(F)(F)F | 110.4%
COCCN1CCC(CNC(=O)C2(C#N)CCCCC2)CC1 | -10.25%

Compound | Percent Effect
F[C@@H]1CN(CC2CC2)C[C@@H]1OCc1nc2ncccc2[nH]1 | -13.13%
Cc1ccsc1C(=O)Nc1ccc(N2CCC(O)CC2)c(C#N)c1 | -13.01%
COCCN1CC[C@@H]2OC[C@H](C(=O)N(C)Cc3ccccn3)C[C@@H]2C1 | 115.4%
CCC(C)NC(=O)CCn1ccc(C)n1 (centres undefined) | 122.6%
Cc1ccccc1CC(=O)N(C)C1CCN(c2ccccn2)CC1 | -4.877%
CCCN1CCCN(c2ncccc2C(=O)N2CCCCC2)CC1 | 6.513%
O=C(CCc1cc2n(n1)CCN(Cc1ncc[nH]1)C2)N1CCCC1 | 6.822%
CCNS(=O)(=O)C1CCN(C(=O)c2ccc(CC)o2)C1 (centres undefined) | 1.453%
O=C(Cc1ccccn1)N1CCN(C(=O)c2cccc3[nH]ncc23)CC1 | 0.8571%
Cc1ccc(N2CCCC(N(C)Cc3cc(C)on3)C2)nn1 (centres undefined) | -10.05%
CC(=O)c1ccc(N2CCCC(CO)(CCOc3ccccc3)C2)nc1 (centres undefined) | 5.356%
CCC(=O)N1CCc2nc3cc(OC)c(OC)cc3c(=O)n2CC1 | -9.574%
COc1ccc(Br)cc1CCC(=O)N1CCC(O)CC1 | -2.628%
CCC(=O)N1CCN(C(=O)c2ccc(OC)o2)[C@H]2CS(=O)(=O)C[C@H]21 | 0.8171%
Cc1c[nH]c(CN2CCC3(CCCN(Cc4ccc(F)c(F)c4)C3)C2)n1 (centres undefined) | -10.55%
CCOc1ncccc1CNCc1c(C(C)C)nn(C)c1N(C)C | 98.21%
O=C(Nc1nccs1)C1CCN(Cc2cccc3c2OCCO3)CC1 | 83.61%
COCCC1(CNC(=O)NCC2CCCS2)CCCC1 (centres undefined) | -6.803%
Cc1nc(C)n(CC2CN(Cc3ccncc3)Cc3nccn3C2)n1.O=C(O)C(F)(F)F.O=C(O)C(F)(F)F (centres undefined) | -4.303%
O=C(O)C(F)(F)F.O=C(c1cscn1)N1CCCC2(CCN2Cc2cccc(F)c2)C1 (centres undefined) | 96.65%
Cc1[nH]c(=O)sc1S(=O)(=O)N1CCCC1C(=O)NC1CC1 (centres undefined) | 0.9374%
Cc1cncc(C2CCN(Cc3ccsc3)CC2)n1 | 117.4%
CC(C)(C)c1nc(CN2CCCC(Cn3cncn3)C2)no1 (centres undefined) | 114.7%
CSc1nccc(NCC2CNCCOC2)n1 (centres undefined) | 0.1221%

Compound | Percent Effect
CN(Cc1noc(C2CC2)n1)C1CCCN(c2cccnn2)C1 (centres undefined) | 100.2%
CCC(NC(=O)c1nn(C)cc1C(=O)O)c1ccc(C)cc1 (centres undefined) | 104.3%
CN(CC(=O)Nc1cccc(F)c1)Cc1nc(N)nc(N(C)C)n1 | 5.267%
Cc1cc(N(C)C)nc(N2CCN(Cc3nccn3C)CC2)n1 | -14.83%
CN1C(=O)C[C@@H]2[C@@H]1CCN2C(=O)c1ccc[nH]1 | -0.2597%
CCCc1cc(N2CCCC2Cn2nc(C)nc2C)n2ncnc2n1 (centres undefined) | -15.77%
COc1ccc(CC(=O)NC2(C)CCS(=O)(=O)C2)cc1F (centres undefined) | 7.488%
CCOCC(=O)N1CCc2c(ncnc2N2CCOCC2)C1 | -19.06%
CC1(C)CNC(=O)c2nc(-c3ccccc3)[nH]c2C1 | 3.068%
CCC(=O)N1CCN(C(=O)Nc2cccc(F)c2)[C@H]2CS(=O)(=O)C[C@H]21 | 4.618%
Cc1cc(C)cc(CN2C[C@H]3COC[C@H](N4CCN(C)CC4)[C@H]3C2)c1.O=C(O)C(F)(F)F.O=C(O)C(F)(F)F.O=C(O)C(F)(F)F | -30.24%
Cc1c2nnn(CC(=O)N(C)C)c(=O)c2nn1C | 15.44%
Cc1noc([C@@H]2C[C@H]3OCC[C@H]3N(S(=O)(=O)c3cccnc3)C2)n1.O=C(O)C(F)(F)F | -2.374%
COCCC(C)NC(=O)Nc1ccc(N2CCOC2=O)c(OC)c1 (centres undefined) | -2.31%
CC(Oc1ccc(OCc2ncc(C(C)C)o2)cc1)C(N)=O (centres undefined) | 3.924%
COCCNc1nc2c(c(NCc3cnc(C)cn3)n1)CCNCC2 | -9.122%
CC(C)[C@@H]1CN(Cc2ccccn2)C[C@H]1NS(=O)(=O)N(C)C | -0.7917%
CN(C)S(=O)(=O)N1CCC(Oc2ccc(C#N)cn2)CC1 | -10.68%
Cc1cc(N2CCCC(N(C)C)C2)n2nc(C)cc2n1 (centres undefined) | 4.471%
O=C(CO)N1CCCC(c2cc(C(F)(F)F)[nH]n2)C1 (centres undefined) | 144.8%
CCc1nnc2n1CC(CNCc1nc(-c3ccsc3)no1)CC2 (centres undefined) | -16.4%
COc1ccc(C(=O)N(C)Cc2nnc3ccccn23)c(OC)c1 | -6.181%
Cc1ccnn1CC(=O)N1CCCN(C2Cc3ccccc3C2)CC1 | -5.068%
CCCc1nc(CN2CCN(C(C)c3nc(C4CC4)no3)CC2)no1 (centres undefined) | 124.6%

Compound | Percent Effect
O=C1CC2(CCN(CCO)CC2)CN1Cc1cc(F)cc(F)c1 | -5.03%
O=C(O)C(F)(F)F.O=C(c1ccco1)N1CCO[C@@H]2CN(c3ccccn3)CC[C@@H]2C1 | 6.986%
CCc1nnc2n1CCN(C(=O)c1cnc(-c3cccs3)s1)C2 | -0.7102%
O=C(O)C(F)(F)F.O=C(c1cscn1)N1CC[C@@H]2[C@@H]1CCN2C1CCOC1 (some centres undefined) | 99.27%
Cc1cnn(C2CN(Cc3nc(-c4ccsc4)no3)C2)c1 | 107.2%
CCNC(=O)N1CCCC(C(=O)c2cccc(OC(C)C)c2)C1 (centres undefined) | 17.22%
Cc1ccc(-c2cc(CNc3ncnc4c3CCNCC4)no2)cc1 | 96.68%
COc1ccnc(NC(=O)c2ccsc2)c1 | -4.666%
Cc1ccc(C)c(S(=O)(=O)N2CCN(C)C3(CCC(=O)N(C)CC3)C2)c1 (centres undefined) | -7.559%
CC(C)(C)CC(=O)N1CC[C@H]2NC(=O)N(Cc3ccccc3)C(=O)[C@H]21 | -1.242%
COc1cc(OC)cc(-n2ccnc2-c2cc3n(n2)CCNC3)c1 | -3.796%
Cc1cccc2cc(CN3CCC(O)(CN4CCCC4)CC3)c(=O)[nH]c12 | -13.98%
O=C1c2cccnc2OC(CN2CCOCC2)CN1Cc1cccs1 (centres undefined) | 106%
CCc1cnc(CNC(=O)NCCc2ccc(O)cc2)s1 | 101.6%
COc1ccccc1-c1nnc([C@H]2CCN(C(=O)C3CC3)C2)o1 | -2.817%
O=C(O)c1csc(S(=O)(=O)N2CCN(Cc3ccc(Cl)cc3)CC2)c1 | 3.67%
CCCSCC(=O)N1C[C@H]2CC[C@@H]1CN(c1ncccn1)C2 | 28.59%
Cc1nnc(N2C[C@H](OCC3CCCC3)[C@H]3OCCC[C@H]32)s1.O=C(O)C(F)(F)F | -7.444%
Cc1cnn(CCNCCCOc2ccccc2)c1 | 2.655%
COc1ccc(CN2C[C@H]3CC[C@](O)(c4ccc(C)cn4)[C@H]3C2)c(F)c1.O=C(O)CC(O)(CC(=O)O)C(=O)O | -13.42%
CN(Cc1ccco1)C(=O)[C@H]1CSCN1C(=O)OC(C)(C)C | 12.78%
C[C@@H]1CN(CCOc2ccc(F)cc2)CC[C@@]1(O)C1CCOCC1 | 93.05%
